BAZ2B block: qHTS Assay for Inhibitors of BAZ2B | Bromodomain adjacent to zinc finger domain protein 2B (Homo sapiens), Q9UIF8 | AlphaScreen BAZ2B-H3K14Ac peptide displacement | Potency, µM (titrated, usually from 114 µM), for the others: at the top dose activity change, negative = inhibition, actives largely listed as inhibitors | 360,000 tested, 4.4% active; further: potency means the concentration at half of the fitted maximal effect; on the % scale 0 is the no-effect control and ±100 the full control effect; nearly all actives have a fitted effect of over 60% in size
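AlphaScreen displacement: compounds (up to 110uM) incubated 30 min at room temperature with a preformed 50 nM BAZ2B/50 nM biotinylated H3K14Ac peptide complex in PBS pH 7.4 with Tween-20. Donor and acceptor beads at 10 ug/mL final added, 20 min light-protected before reading.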
PI5P4K alpha inh: qHTS for Inhibitors of phosphatidylinositol 5-phosphate 4-kinase (PI5P4K) | 330,000 tested, 1.2% active | Phosphatidylinositol 5-phosphate 4-kinase type-2 alpha (Homo sapiens), P48426 | PI5P4Kalpha enzyme, ADP-Glo luminescence, 60 min; hits give low values | max response, %; active means max response of -50% or lower; inconclusive means between -30% and -50%; inactive means -30% or higher; further: value at the top dose of about 77 µM; on the % scale 0 is the no-effect control and ±100 the full control effect
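Single end-point luminescence (ADP-Glo) quantified ADP from PI5P4Kalpha turnover; ATP 5 microM final, 1 h at RT, 0.1% CHAPS and 0.28 mM EGTA in HEPES pH 7.4.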
JMJD2A Tudor inh: qHTS Assay for Inhibitors of JMJD2A-Tudor Domain; Lysine-specific demethylase 4A (Homo sapiens), O75164; AlphaScreen JMJD2A-Tudor / H3K4me3 peptide binding; Potency, µM (highest dose often 114 µM), for the others: at the highest dose activity change, negative = inhibition, most hits filed as inhibitors; 390,000 tested, 4.4% active; further: potency means the concentration at half of the fitted maximal effect; on the % scale 0 is the no-effect control and ±100 the full control effect; nearly all actives have a fitted effect of over 50% in size
HP1b chromo inh: HTS for Inhibitors of HP1-beta Chromodomain Interactions with Methylated Histone Tails | AlphaScreen HP1-beta / biotin-H3K9me3 peptide binding | Potency, µM (titrated, usually from 114 µM), without a hit: top-dose activity change, negative = inhibition, actives largely listed as inhibitors | Chromobox protein homolog 1 (Homo sapiens), P83916 | AID 540317, 2011 | 390,000 tested, 0.56% active; further: potency means the concentration at half of the fitted maximal effect; nearly all actives have a fitted effect of over 70% in size
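AlphaScreen: HP1-beta (50 nM) preformed 30 min with biotin-H3(1-18)K9me3 peptide (50 nM) in PBS pH 7.4, 0.01% Tween-20. Compound added for 30 min at RT, then streptavidin donor/nickel chelate acceptor beads (10 ug/mL) for 30 min.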
KAT2A inh: qHTS Assay for Inhibitors of GCN5L2; 390,000 tested, 0.21% active; AID 504327, 2011; GCN5L2 HAT assay, ThioGlo1 CoA-SH fluorescence; Potency, µM (series often up to 58.9 µM), inactives show at the top dose activity change, negative = inhibition, most hits filed as inhibitors; further: potency means the concentration at half of the fitted maximal effect; on the % scale 0 is the no-effect control and ±100 the full control effect
Target sequence (Q92830 whole entry, looked up): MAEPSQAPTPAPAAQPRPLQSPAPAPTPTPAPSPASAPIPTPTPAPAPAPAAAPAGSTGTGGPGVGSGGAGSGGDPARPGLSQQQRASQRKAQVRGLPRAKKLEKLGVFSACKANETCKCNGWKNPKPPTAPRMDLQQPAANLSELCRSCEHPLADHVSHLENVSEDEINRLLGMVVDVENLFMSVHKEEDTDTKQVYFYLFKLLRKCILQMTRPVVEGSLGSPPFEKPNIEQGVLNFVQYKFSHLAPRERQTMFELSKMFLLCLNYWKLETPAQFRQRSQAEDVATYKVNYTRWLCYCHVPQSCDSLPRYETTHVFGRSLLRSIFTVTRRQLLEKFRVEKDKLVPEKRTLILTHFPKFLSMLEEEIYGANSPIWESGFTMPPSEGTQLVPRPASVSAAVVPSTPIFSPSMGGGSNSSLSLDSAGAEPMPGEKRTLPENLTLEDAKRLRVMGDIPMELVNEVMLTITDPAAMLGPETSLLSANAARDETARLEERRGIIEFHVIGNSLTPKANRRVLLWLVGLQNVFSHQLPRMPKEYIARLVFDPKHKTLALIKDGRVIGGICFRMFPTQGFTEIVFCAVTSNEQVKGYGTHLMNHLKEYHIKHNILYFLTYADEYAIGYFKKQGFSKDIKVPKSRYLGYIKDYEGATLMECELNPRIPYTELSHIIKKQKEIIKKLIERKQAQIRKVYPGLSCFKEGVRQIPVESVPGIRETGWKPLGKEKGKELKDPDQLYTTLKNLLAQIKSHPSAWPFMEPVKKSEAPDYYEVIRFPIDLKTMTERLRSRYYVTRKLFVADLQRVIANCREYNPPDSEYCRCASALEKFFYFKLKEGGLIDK
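Free CoA generated was detected with ThioGlo1 (50uM) fluorescence at Ex340nm/Em540nm, read immediately and after 20 min at room temperature. Enzyme, 20 nM in HEPES pH 7.5 buffer, saw compounds 15 min before adding 75uM H3(1-25) peptide and 70uM acetyl-CoA.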
PLK1 PBD block: qHTS for Inhibitors of PLK1-PDB (polo-like kinase 1 - polo-box domain): Primary Screen | AID 720504, 2013 | Potency, µM, inactives show max response, negative = inhibition, usual class: inhibitors | 360,000 tested, 2.8% active | Serine/threonine-protein kinase PLK1 (Homo sapiens), P53350 | Plk1 PBD binding of FITC phosphopeptide, fluorescence polarization; further: potency means the concentration at half of the fitted maximal effect; series mostly up to about 57 µM; on the % scale 0 is the no-effect control and ±100 the full control effect; nearly all actives have a fitted effect of over 65% in size
TbPYK inh: qHTS of Trypanosoma Brucei Inhibitors: Confirmatory Assay for Cherry-picked Compounds; shares compounds with PLK1 PBD block; recombinant TbPYK, Kinase-Glo ATP luminescence; Potency, µM (doses to about 76.9 µM), for the others: at the highest dose activity change, negative = inhibition, actives largely listed as inhibitors; 890 tested, 67% active; further: potency means the concentration at half of the fitted maximal effect; on the % scale 0 is the no-effect control and ±100 the full control effect; nearly all actives have a fitted effect of over 70% in size
TbPYK orthogonal: qHTS of Trypanosoma Brucei Inhibitors: Orthogonal Assay for Cherry-picked Compounds; Potency, µM (series often up to 76.9 µM), for the others: at the top dose activity change, negative = inhibition, hits mostly inhibitors; 890 tested, 62% active; shares compounds with PLK1 PBD block; recombinant TbPYK, ADP-Glo luminescence, 60 min; AID 720584, 2013; further: potency means the concentration at half of the fitted maximal effect; on the % scale 0 is the no-effect control and ±100 the full control effect; nearly all actives have a fitted effect of over 75% in size
The depositor's hits bear a star; ? = inconclusive; . = no result shown; [ ] = another dose, or the depositor's remark. A selection: hits, their analogues and other compounds. The true share with any hit is near 7%. Unless noted, the call rests on the fitted dose curve; in most records, active means well fitted curve in the direction sought with a large enough effect; inconclusive means small, poorly fitted or top-dose-only effect, or another doubt; inactive means no such curve, though single readings can be large; an effect the other way counts as inactive or inconclusive.

SMILES	BAZ2B block	PI5P4K alpha inh	JMJD2A Tudor inh	HP1b chromo inh	KAT2A inh	PLK1 PBD block	TbPYK inh	TbPYK orthogonal
COc1ccccc1/C=C/C(=O)NNC(=O)c1cc(C)oc1C	-7%	1	-17%	22%	-14%	-14%	.	.
Cc1ccc(NC(=O)c2cc(N3C(=O)C=CC3=O)ccc2N2CCOCC2)cc1	?	-63*	11µM*	?	1%	3µM*	10µM*	11µM*
O=C1c2ccccc2C(=O)N1CCSc1ncn[nH]1	49%	-1	-2%	42%	-3%	-4%	.	.
CC(=O)n1c(-c2ccccc2)c(CO)c2ccccc21	-8%[57.1 µM]	1	1%	32%	-6%	3%	.	.
O=C(Nc1cnn(Cc2ccc(Cl)cc2)c1)c1cccs1	-3%	?	?	-8%	-9%	6.7µM*	-6%	-13%
Cc1ccc2c(c1)N(CC(=O)Nc1ccccc1C(F)(F)F)C(=O)c1cccnc1O2	4%	.	-4%	11%	-14%	.	.	.
Cc1ccc(/C=C2/NC(=O)N(Cc3ccccc3F)C2=O)o1	3%	-14	?	-7%	38%	-3%	?	35µM*
CC(=O)Nc1ccc(S(=O)(=O)Nn2cnnc2)cc1	-13%	-1	-1%	35%	-2%	-3%	.	.
CC(=O)C1=C(C)NC(SCC(N)=O)=C(C#N)C1CC(C)C (centres undefined)	-15%	?	22µM*	-36%	-17%	-18%	7.1µM*	8.9µM*
COc1ccccc1CNS(=O)(=O)c1ccc(N2CCCCS2(=O)=O)cc1	-5%	.	-11%	4%	6%	.	.	.
C[C@@H]1CCCCO[C@H](CN(C)Cc2ccc(Cl)c(Cl)c2)[C@@H](C)CN([C@H](C)CO)C(=O)c2cc(N(C)C)ccc2O1	.	-4	.	.	.	-2%	6.3µM*	6.3µM*
c1ccc(Sc2ccccn2)cc1	.	-23	-7%	6%	.	-7%	.	.
CC(=O)c1ccc(N2CCN(C(=O)c3ccc(C(=O)c4ccccc4)cc3)CC2)cc1	1%	4	-14%	35%	-13%	2%	.	.
CNc1ccc(C(=O)c2ccccc2C(=O)O)cc1[N+](=O)[O-]	-24%	-1	?	28%	-22%	-13%	.	.
N#C/C(=C/c1ccc(N2CCOCC2)o1)c1ccc(Br)cc1	45µM*	-26	56µM*	?	-7%	17%	?	35µM*
C[C@@H]1CCCCO[C@H](CN(C)C(=O)Nc2cccc3ccccc23)[C@@H](C)CN([C@H](C)CO)C(=O)c2cc(N(C)C)ccc2O1	.	-5	.	.	.	0%	3.5µM*	7.1µM*
COc1cc(/C=N/N2CCN(Cc3ccc(C)cc3)CC2)cc(OC)c1O	56µM*	-12	40µM*	?	0%	-5%	22µM*	28µM*
C#CCOCCOCCOCCNc1nc(N2CCN(C(=O)[C@H](CCCCN)n3cc(CCC(=O)O)nn3)CC2)nc(N2CCN(C(=O)[C@H](Cc3ccc(O)cc3)n3cc(CCO)nn3)CC2)n1	.	-2	-14%	17%	.	-8%	.	.
COc1ccc(OC)c(C2CC(=O)N3CN(c4ccccc4F)CSC3=C2C#N)c1 (centres undefined)	22µM*	-94*	22µM*	14µM*	8.9µM*	?	5µM*	10µM*
Cc1nc2nc(C)c(NS(=O)(=O)c3ccc(F)cc3)c(=O)n2[nH]1	-11%	.	3%	34%	-7%	.	.	.
CCOC(=O)c1c(C)sc(-c2c(-c3ccc4c(c3)OCCO4)[nH]c3c2c(=O)n(C)c(=O)n3C)c1O	?	.	-7%	63%	-5%	.	.	.
COc1ccc(N(CC(=O)NCCSC(C)(C)C)S(C)(=O)=O)c(OC)c1	7%	.	-9%	17%	0%	-11%	18µM*	?
CCOc1ccc(N(CC(=O)NC2CCCCCC2)S(=O)(=O)c2c(C)noc2C)cc1	-2%	2	-16%	29%	2%	-14%	.	.
Oc1ccc(/C=N/N2CCCCC2)c(O)c1O	?	?	8.9µM*	-22%[57 µM]	1%	11µM*	32µM*	35µM*
CCCCOc1ccc(NC(=O)CCSc2nccn2C)cc1	?	0	3.2µM*	-10%	-3%	-1%	2µM*	2.2µM*
SMILES	BAZ2B block	PI5P4K alpha inh	JMJD2A Tudor inh	HP1b chromo inh	KAT2A inh	PLK1 PBD block	TbPYK inh	TbPYK orthogonal
Oc1[nH]c(=S)sc1C=C1N=c2ccccc2=N1	-33%	-21	-28%	-3%	-9%	-4%	22µM*	?
COc1ccc(CCNC(=O)CNC(=O)N2CC(=O)Nc3ccccc32)cc1	.	2	.	.	.	1%	.	.
CC(C)C(C(=O)O)N1C(=O)/C(=C/c2cccn2C)SC1=S (centres undefined)	?	0	-25%	-2%	-6%	40%	.	.
C=C(CN(C)C)C(=O)c1cc(C)ccc1C	.	-1	89µM*	35µM*	.	2.7µM*	5.6µM*	16µM*
CC1(C)OC(=O)C(=CNCC(O)c2ccccc2)C(=O)O1 (centres undefined)	7%	.	-13%	7%	-8%	-6%	.	.
CN1c2ccccc2N(C)C1(C)c1ccccc1	46%	-17	8.9µM*	?	-9%	4.2µM*	3.2µM*	5µM*
N#CC1(NC(=O)CSc2nncn2-c2ccccc2F)CCCC1	5%	-4	5%	31%	-2%	2%	.	.
